In the library only some 17% were active in any assay of this set; here they are far more common.
DT40 TDP1 CPT: growth inhibition of DT40 Tdp1-/-;hTDP1 cells with camptothecin (screen for TDP1 inhibitors); hit rate 12% among 420,000; Potency, µM (series often up to 46.2 µM), inactives show at the top dose activity change, negative = growth inhibition, actives largely listed as inhibitors; chicken DT40 Tdp1-/-;hTDP1 cells + 20 nM CPT, ATP luminescence, 48 h; also: % is scaled to controls: 0 for no effect and ±100 for the full control effect; nearly all actives have a fitted effect of over 55% in size
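Chicken DT40 Tdp1-/- cells complemented with human TDP1, 400 cells/well, exposed to compounds plus 20 nM camptothecin for at least 48 h at 37 C; viability read as ATP content by CellTiter-Glo luminescence.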
TGFb SMAD3 inh: blocks TGF-b signaling | Potency, µM (highest dose often 46.1 µM), for the others: top-dose activity, negative = inhibition, actives largely listed as inhibitors | HepG2 CAGA-GFP TGF-b/SMAD3 reporter, GFP fluorescence, 18 h; TGF-beta stimulated, 500 pg/mL final | hit rate 1.2% among 410,000; also: % is scaled to controls: 0 for no effect and ±100 for the full control effect; nearly all actives have a fitted effect of over 65% in size
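HEPG2 CAGA-GFP reporter cells (1000/well, DMEM with 1% FBS) received compounds, then recombinant TGF-beta at 500 pg/mL final for 18 hours at 37 degrees C. Per-cell GFP summed per well was normalised to unstimulated and stimulated DMSO controls before curve fitting.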
ATXN2 expr inh: ATXN2 expression inhibition; HEK-293 ATXN2-luciferase reporter, luminescence, 24 h; Potency, µM (doses to about 57 µM), without a hit: at the highest dose activity change, negative = inhibition, most hits filed as inhibitors; hit rate 0.72% among 360,000; AID 1745845; also: % is scaled to controls: 0 for no effect and ±100 for the full control effect; nearly all actives have a fitted effect of over 55% in size
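ATXN2-luciferase reporter cells (luciferase flanked by upstream and downstream ATXN2 gene portions) were treated 24 h at 37 °C with compounds at up to 57 uM. SteadyGlo luminescence gave expression; GF-AFC fluorescence gave viability.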
S2 tox: viability counter-screen for ATXN expression inhibitors; hit rate 0.49% among 400,000; S2 cells (HEK-293 line with an ATXN2-luciferase reporter) viability, CellTiter-Fluor protease fluorescence, 24 h; Potency, µM (series often up to 56.7 µM), hits mostly cytotoxic; also: nearly all actives have a fitted effect of over 40% in size
HepG2 viability: counter-screen for TGF-b inhibitors: cytotoxicity in HepG2 cells; HepG2 CAGA-GFP viability, ATP luminescence, 18 h; Potency, µM (series often up to 46.1 µM), inactives show at the top dose activity change, negative = cytotoxicity, most hits filed as cytotoxic; hit rate 0.76% among 410,000
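HepG2 CAGA-GFP cells (1000/well, DMEM with 1% FBS) received compound, then TGF-beta at 500 pg/mL final, and were incubated 18 hours at 37 degrees C. Viability was read by CellTiter-Glo luminescence. Media-only wells were set as complete cell-killing and DMSO as no toxicity.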
DT40 TDP1 no CPT: qHTS for Inhibitors of human tyrosyl-DNA phosphodiesterase 1 (TDP1): qHTS in cells in absence of CPT; DT40 Tdp1-/- hTDP1 cells, no CPT, ATP luminescence, 48 h; Potency, µM (top dose mostly 46.2 µM), for inactives: at the highest dose activity change, negative = growth inhibition, actives largely listed as inhibitors; hit rate 15% among 420,000; also: % is scaled to controls: 0 for no effect and ±100 for the full control effect; nearly all actives have a fitted effect of over 55% in size
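A cellular qHTS used chicken DT40 cells lacking endogenous Tdp1 but carrying stably transfected human TDP1. Compounds were applied without camptothecin, and cell growth kinetics were judged by ATP-dependent luminescence after ≥48 hr.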
* = called active by the depositor; i = inactive; ? = inconclusive; · = no result shown; [ ] = remark or other dose. Calls follow the shape of the dose curve; as a rule, active = well fitted curve in the direction sought with a large enough effect; inconclusive = small, poorly fitted or top-dose-only effect, or another doubt; inactive = no such curve, though single readings can be large; an effect the other way counts as inactive or inconclusive. Potency is read from the fitted curve at half-maximal effect.

SMILES | DT40 TDP1 CPT | TGFb SMAD3 inh | ATXN2 expr inh | S2 tox | HepG2 viability | DT40 TDP1 no CPT
CCc1cccc(C)c1NC(=O)c1ccc2c(c1)CCN2S(=O)(=O)c1ccc(Cl)cc1 | ? | -7% | 0% | i | 2% | 9.2µM*
Cc1ccc(S(=O)(=O)Nc2ccc3c(c2)OCCO3)cc1 | -25% | ? | -4% | i | -35% | ?
CN(CC(=O)NC(=O)NCc1ccccc1)Cc1ccc(Cl)c(Cl)c1 | 21µM* | -6% | -13% | i | 11% | 29µM*
COc1ccc(NS(=O)(=O)c2cccc(C(=O)NNC(=O)c3cc(S(N)(=O)=O)ccc3OC)c2)cc1 | 16% | -11% | -6% | i | -4% | -1%
CC(=O)N1c2ccc(S(=O)(=O)NCC3CCC(C(=O)Nc4cc(C)ccn4)CC3)cc2CC1C (centres undefined) | 18µM* | ? | ? | i | -13% | 16µM*
COc1cc(CN2CCCC(n3cc(C(=O)N4CCCCC4)nn3)C2)cc(OC)c1OC (centres undefined) | -10%[9.04 µM] | · | · | i | · | -2%
COc1ccc(OC)c(C2CC(=O)c3c([nH]c(C(=O)OC(C)C)c3C)C2)c1 (centres undefined) | 0.82µM* | -21% | 2% | ? | -5% | 0.82µM*
CN(Cc1cccc(F)c1)C(=O)CN1CCN(S(=O)(=O)c2ccc3c(c2)OCCCO3)CC1 | -21% | 2% | -5% | i | -3% | 0%
O=C(Cn1cc(C(=O)C(F)(F)F)c2ccccc21)N1CCCCCC1 | -18% | 10% | 51% | ? | 4% | -6%
CN(CC(=O)Nc1ccc(Cl)cc1)C(=O)c1cccc(S(=O)(=O)N2CCN(Cc3ccccc3)CC2)c1 | 5.8µM* | 0% | ? | i | -29% | 5.2µM*
O=C1CN(C(=O)c2cc([N+](=O)[O-])ccc2Cl)C(c2ccc(F)cc2)c2cc(F)ccc2N1 (centres undefined) | ? | -4% | 2% | i | -20% | 15µM*
Cc1cc(C)c(Cn2c3ccccc3c3cnn(CC(=O)NCCC4=CCCCC4)c(=O)c32)c(C)c1 | 21µM* | -4% | 5% | i | 0% | 16µM*
COc1ccc(NC(=O)N(Cc2ccco2)C2CCN(C(C)=O)CC2)c(OC)c1 | 0% | -17% | -11% | i | -22% | ?
O=C(N/N=C/c1ccc(Cl)cc1)c1sccc1OCc1ccc(F)cc1 | 1.2µM* | -19% | 6% | i | -18% | 1.3µM*
Cc1ccc2c(c1)N(CC(=O)N1CCCCC1)C(=O)C(C)O2 (centres undefined) | -5% | 6% | 9% | i | 12% | -5%
CN(CC(=O)Nc1ccc(F)cc1)C(=O)CSc1nnc(Cc2ccccc2)o1 | ? | -12% | -2% | ? | 0% | -23%
Cc1ccn2c(C(C)O)nnc2c1 (centres undefined) | 1% | -9% | · | i | -3% | -11%
CC1=C(C(=O)N(C)C)CC(CC(=O)NCc2cccc3ccccc23)C(=O)N1Cc1ccccc1 (centres undefined) | ? | 2% | 8% | i | -24% | ?
Clc1ccc(Cn2ncc3c(N4CCN(c5ccccc5)CC4)ncnc32)cc1 | 23µM* | ? | ? | ? | -16% | 23µM*
CCc1nn2c(=O)cc(COC(=O)c3cccc(NC(=O)COc4ccccc4F)c3)nc2s1 | 18µM* | -13% | · | · | -16% | ?
COc1ccccc1CNC(=O)Cn1nc(C)n2cccc2c1=O | -17% | 33% | · | · | 1% | -7%
CN(CC(=O)Nc1ccccc1Cl)C1CCS(=O)(=O)C1 (centres undefined) | -2% | 34% | · | · | 11% | 1%
O=C(NC(c1cccnc1)c1ccc2c(c1)OCO2)C1CCN(CCOc2ccc(Cl)cc2Cl)CC1 (centres undefined) | -45% | ? | ? | ? | -47% | ?
CSc1ccc(-c2nc3cc(C)ccn3c2Nc2ccc(C)cc2)cc1 | -23% | -3% | 26% | i | -1% | ?
O=C(Oc1ccccc1Cl)c1ccccc1 | -21% | 1% | 9% | i | 8% | 1%
SMILES | DT40 TDP1 CPT | TGFb SMAD3 inh | ATXN2 expr inh | S2 tox | HepG2 viability | DT40 TDP1 no CPT
COc1cccc(OC)c1C(=O)Nc1ccc(Br)c(C(=O)c2ccccc2)c1 | ? | 6% | · | · | -21% | 16µM*
COc1ccc(S(=O)(=O)Nc2ccccc2N2CCOCC2)cc1OC | -9% | 2% | 7% | i | -13% | -7%
O=C(c1n[nH]c2ccccc12)N1CCN(S(=O)(=O)c2ccc(Cl)cc2)CC1 | ? | 3% | 4% | i | 5% | 18µM*
CCOC(=O)c1ccc(N2C(=O)c3n[nH]c(-c4cccs4)c3C2c2ccc(C(C)C)cc2)cc1 (centres undefined) | ? | ? | 5% | i | 1% | 16µM*
CC1CCC(NC(=O)CN2C(=O)NC(C)(C)C2=O)CC1 (centres undefined) | -9% | -6% | 0% | i | -1% | 3%
Cn1c(-c2c(N)n(C3CCCC3)c3nc4ccccc4nc23)nc2ccccc21 | ? | ? | -19% | · | -24% | ?
COc1ccc(Nc2ncc(C(=O)N3CCN(c4ccc(OC)cc4)CC3)c3ccccc23)cc1 | 23µM* | 0% | ? | ? | -39% | 16µM*
CN(Cc1ccccc1)c1c([N+](=O)[O-])c(=O)n(C)c2ccccc12 | ? | -7% | · | i | -19% | 15µM*
CC1=NOC(=O)/C1=C\c1ccc(-c2cccc(Cl)c2)o1 | 5.8µM* | ? | ? | ? | -110% | 5.2µM*
Cc1ccccc1NC(=O)CSc1nc2cc3c(cc2cc1C)CCC3 | 4.6µM* | 0% | -20% | i | 0% | 3.7µM*
CCc1nnc(NC(=O)C2Cc3ccccc3CN2S(=O)(=O)c2cccs2)s1 (centres undefined) | -30% | 1% | 18% | i | -6% | ?
CC1=CC2=NC(=O)/C(=C\c3ccc(-c4cccc(Cl)c4)o3)C(=N)N2O1 | 4.6µM* | -15% | -28% | ? | -25% | 2.6µM*
Oc1ccccc1N1CCN(c2nc(-c3cccs3)nc3ccccc23)CC1 | -90% | ? | · | ? | -30% | ?
COc1ccc(N2CCN(C(=O)CSc3nnc4c(C)cc5c(C)cc(C)cc5n34)CC2)cc1 | ? | -2% | -22% | i | -18% | 23µM*
CCN(CC)S(=O)(=O)c1cc(NC(=O)c2ccc(-n3cncn3)c([N+](=O)[O-])c2)ccc1C | ? | -42% | -24% | i | 5% | 23µM*
